Results as given in ChEMBL document CHEMBL3988442, “University of Dundee, Small-Polar-MMV Screening Library” (2021).
For some assays here: Measured potencies and affinities stand elsewhere.

Each molecule was assayed against T1, Ubiquitin-activating enzyme e1, putative (Leishmania donovani (strain BPK282A1)) (UniProt E9BSI1) (assay: Leishmania donovani Ubiquitin Activating Enzyme (LdE1)). Conditions: 30 µM.
T1 sequence (whole entry): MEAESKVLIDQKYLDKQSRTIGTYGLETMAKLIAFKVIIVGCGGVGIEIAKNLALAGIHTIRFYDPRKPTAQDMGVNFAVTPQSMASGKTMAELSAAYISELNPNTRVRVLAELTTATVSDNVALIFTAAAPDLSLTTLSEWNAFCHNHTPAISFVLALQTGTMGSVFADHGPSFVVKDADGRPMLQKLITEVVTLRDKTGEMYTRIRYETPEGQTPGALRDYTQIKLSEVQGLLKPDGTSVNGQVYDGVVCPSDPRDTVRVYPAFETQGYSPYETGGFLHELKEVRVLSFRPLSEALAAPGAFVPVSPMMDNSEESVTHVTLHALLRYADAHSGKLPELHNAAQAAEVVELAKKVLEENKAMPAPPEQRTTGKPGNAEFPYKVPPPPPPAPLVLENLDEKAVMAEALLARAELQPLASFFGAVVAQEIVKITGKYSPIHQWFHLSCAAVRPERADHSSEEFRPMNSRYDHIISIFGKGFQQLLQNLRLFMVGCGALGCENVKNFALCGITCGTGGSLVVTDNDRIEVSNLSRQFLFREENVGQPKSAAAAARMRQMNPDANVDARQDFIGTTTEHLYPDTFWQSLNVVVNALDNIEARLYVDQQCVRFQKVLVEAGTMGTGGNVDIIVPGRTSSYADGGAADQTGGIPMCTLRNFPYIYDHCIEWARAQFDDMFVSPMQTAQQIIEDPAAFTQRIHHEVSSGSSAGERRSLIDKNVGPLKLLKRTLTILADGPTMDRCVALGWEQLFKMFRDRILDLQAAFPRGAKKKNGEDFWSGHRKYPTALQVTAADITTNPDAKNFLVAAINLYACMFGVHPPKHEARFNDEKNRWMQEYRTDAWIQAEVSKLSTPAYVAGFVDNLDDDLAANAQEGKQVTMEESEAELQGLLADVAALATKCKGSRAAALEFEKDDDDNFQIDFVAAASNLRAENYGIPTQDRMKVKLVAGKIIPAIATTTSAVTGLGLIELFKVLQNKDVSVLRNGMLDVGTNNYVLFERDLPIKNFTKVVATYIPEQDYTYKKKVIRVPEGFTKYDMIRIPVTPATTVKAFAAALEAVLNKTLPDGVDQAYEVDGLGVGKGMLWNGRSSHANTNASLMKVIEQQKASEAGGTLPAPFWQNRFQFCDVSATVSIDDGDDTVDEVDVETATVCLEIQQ
Assay type: functional
Parameters: scale not given: direction of the effect not stated beside the values
In the case of `COc1ccccc1CN1CCC2(CC1)CC(Oc1ccccn1)CO2` (stereo not given), the Percent Effect is reported as 16%.
In the case of `CC(C)Nc1nc(N2CCOCC2)nc2c1CN(CC(=O)N(C)C)CC2`, the Percent Effect is reported as 0%.
`c1ccc(CCN2CCN(c3ccc4nncn4n3)CC2)nc1` was tested, and the Percent Effect was 5.2%.
Work on `COc1cccc(CCNC(=O)CN2CCN(C)CC2C)c1` (stereo not given) yielded a Percent Effect of 0%.
With `CC(=O)N1CCC(Oc2ccc(C#N)cn2)CC1` the Percent Effect was 8.22%.
With `COc1cccc(CCC(=O)N2CCCCC2Cn2cccn2)c1` (stereo not given) the Percent Effect was 7.79%.
In the case of `Cc1scc(C(=O)N2CCC3(CC(=O)NC3=O)C2)c1-c1ccccc1` (stereo not given), the Percent Effect is reported as 5.41%.
`CCc1csc(C2CCCN(C(=O)c3ccc(OC)nn3)C2)n1` (stereo not given) showed a Percent Effect of 7.79%.
In the case of `CN(C)S(=O)(=O)c1ccc(CN2CCCC2c2ccccc2)o1` (stereo not given), the Percent Effect is reported as -7.89%.
`Clc1cc(CN2CCCC2Cn2cncn2)c2ncccc2c1` (stereo not given) was tested, and the Percent Effect was 2.7%.
With `C=C(C)CN(Cc1cccc(O)c1)C1CCC(O)CC1` (stereo not given) the Percent Effect was 5.41%.
`CCn1c(N)nc2cc(C(=O)NCc3ccccc3Cl)cnc21` showed a Percent Effect of 8.22%.
For `CCOCC1CN(S(C)(=O)=O)Cc2cnn(C)c21` (stereo not given), the Percent Effect was 16%.
`c1ccc(OC[C@]23COC[C@H]2CN(c2ncccn2)C3)nc1` showed a Percent Effect of 8%.
For `CCCC(=O)NCc1cc(Br)c(OC)c(OC)c1`, the Percent Effect was 8%.
`CCc1csc(C2CCCN(C(=O)c3ccnc(N(C)C)c3)C2)n1` (stereo not given) was tested, and the Percent Effect was 13.2%.
`Cc1ccsc1-c1nnc(C2CCN(Cc3ccc(F)cc3)CC2)o1` gave a Percent Effect of -9.46%.
With `CC(NC(N)=O)C(=O)N(C)CCCc1cc(-c2ccccc2)no1` (stereo not given) the Percent Effect was 2.7%.
`Cc1cccc(C(=O)NCCCN2CCN(c3ccccc3)CC2)c1` showed a Percent Effect of 10.4%.
`CC1CCCCN1CCNC(=O)c1ccn(-c2ccc(F)cc2)n1` (stereo not given) was tested, and the Percent Effect was 18.9%.
For `Cc1noc(C)c1CN1CC2(CCN(C(=O)c3cscn3)CC2)CC1=O`, the Percent Effect was 10.4%.
`O=C(NCc1ccccn1)NC1CCOc2ccccc21` (stereo not given) gave a Percent Effect of 24.3%.
In the case of `COc1ccc(CN2C[C@@H](OCc3ccccn3)[C@H]3COC[C@H]32)cc1`, the Percent Effect is reported as -8.11%.
In the case of `Cc1cnn(CC2CCCN2Cc2nc3ccccc3nc2C)c1` (stereo not given), the Percent Effect is reported as 0%.
`Cn1cc(C2CCCN2CCCc2nc(-c3cccs3)no2)cn1` (stereo not given) gave a Percent Effect of -32.4%.
Work on `O=C(Nc1cccc(OCc2ccc(F)cc2)c1)C1COCCO1` (stereo not given) yielded a Percent Effect of -8%.
Molecule `O=C(C1CCCc2[nH]ncc21)N1CCCCCC1` (stereo not given) has a Percent Effect of 5.41%.
With `CN(C)S(=O)(=O)N1CCC(Oc2ccc(C#N)cn2)CC1` the Percent Effect was 5.2%.
With `O=C(c1cccc2cccnc12)N1CCCN(c2cccnn2)CC1` the Percent Effect was 10.4%.
`CC(NC(=O)NCc1cccnc1N1CCCCC1)c1nccs1` (stereo not given) gave a Percent Effect of 7.79%.
`CCS(=O)(=O)c1ccccc1N1CCC(NC(=O)NC2CCCC2)CC1` showed a Percent Effect of 10.8%.
For `Cc1nc(CN2CCN(CC(=O)Nc3c(C)cccc3C)CC2)no1`, the Percent Effect was 10.4%.
`Fc1ccc2c(c1)C(NCc1nnc3n1CCCCC3)CCCO2` (stereo not given) gave a Percent Effect of 8.11%.
`Cc1cc(N2CCN(Cc3ccc(-c4cc[nH]n4)o3)CC2)cc(C)n1` gave a Percent Effect of 13.3%.
Work on `COc1cc(C)nc(N2CCN(C(=O)CCc3cscn3)CC2)n1` yielded a Percent Effect of 2.7%.
With `O=C(NCC1CC1)[C@H]1CC[C@@H]2[C@@H](CCN2Cc2ccoc2)O1` the Percent Effect was 16.2%.
With `Cc1noc(C)c1C(=O)N(C)Cc1nc(-c2ccccn2)no1` the Percent Effect was 2.67%.
In the case of `CNc1nc(CNC(=O)Nc2ccccc2-c2noc(C)n2)cs1`, the Percent Effect is reported as -2.63%.
In the case of `Cc1nnc2n1CCN(C(=O)c1cc(Cl)c[nH]1)C2`, the Percent Effect is reported as -15.8%.
With `CCn1cc2c(n1)CN(CC1CC1)CC2COCC1CC1` (stereo not given) the Percent Effect was 10.7%.

These molecules were tested against AMP-activated protein kinase, AMPK (Homo sapiens) (UniProt P54646+O43741+P54619+Q9UGJ0+Q9Y478+Q13131+Q9UGI9) (assay: AMP-dependent Kinase enzyme assay. An in vitro enzyme assay that detects ADP turnover that is directly proportional to AMPK activity. This uses naive AMPK that is activated during the assay with MK-8722). Conditions: 30 µM.
Assay type: functional
Parameters: scale not given: direction of the effect not stated beside the values
`COc1ccccc1CN1CCC2(CC1)CC(Oc1ccccn1)CO2` (stereo not given) showed a Percent Effect of -2.4%.
`CC(C)Nc1nc(N2CCOCC2)nc2c1CN(CC(=O)N(C)C)CC2` showed a Percent Effect of 6.79%.
With `c1ccc(CCN2CCN(c3ccc4nncn4n3)CC2)nc1` the Percent Effect was 9.47%.
`COc1cccc(CCNC(=O)CN2CCN(C)CC2C)c1` (stereo not given) gave a Percent Effect of -4.34%.
In the case of `CC(=O)N1CCC(Oc2ccc(C#N)cn2)CC1`, the Percent Effect is reported as 1.71%.
`COc1cccc(CCC(=O)N2CCCCC2Cn2cccn2)c1` (stereo not given) was tested, and the Percent Effect was 6.53%.
`Cc1scc(C(=O)N2CCC3(CC(=O)NC3=O)C2)c1-c1ccccc1` (stereo not given) was tested, and the Percent Effect was 3.06%.
`CCc1csc(C2CCCN(C(=O)c3ccc(OC)nn3)C2)n1` (stereo not given) was tested, and the Percent Effect was -35.3%.
`CN(C)S(=O)(=O)c1ccc(CN2CCCC2c2ccccc2)o1` (stereo not given) showed a Percent Effect of 2.57%.
`Clc1cc(CN2CCCC2Cn2cncn2)c2ncccc2c1` (stereo not given) showed a Percent Effect of -1.32%.
In the case of `C=C(C)CN(Cc1cccc(O)c1)C1CCC(O)CC1` (stereo not given), the Percent Effect is reported as -0.588%.
Work on `CCn1c(N)nc2cc(C(=O)NCc3ccccc3Cl)cnc21` yielded a Percent Effect of 1.39%.
`CCOCC1CN(S(C)(=O)=O)Cc2cnn(C)c21` (stereo not given) showed a Percent Effect of -7.73%.
`c1ccc(OC[C@]23COC[C@H]2CN(c2ncccn2)C3)nc1` was tested, and the Percent Effect was 1.07%.
For `CCCC(=O)NCc1cc(Br)c(OC)c(OC)c1`, the Percent Effect was -3.19%.
Work on `CCc1csc(C2CCCN(C(=O)c3ccnc(N(C)C)c3)C2)n1` (stereo not given) yielded a Percent Effect of 0.891%.
`Cc1ccsc1-c1nnc(C2CCN(Cc3ccc(F)cc3)CC2)o1` gave a Percent Effect of 14.3%.
For `CC(NC(N)=O)C(=O)N(C)CCCc1cc(-c2ccccc2)no1` (stereo not given), the Percent Effect was 7.96%.
Work on `Cc1cccc(C(=O)NCCCN2CCN(c3ccccc3)CC2)c1` yielded a Percent Effect of -2.04%.
In the case of `CC1CCCCN1CCNC(=O)c1ccn(-c2ccc(F)cc2)n1` (stereo not given), the Percent Effect is reported as 3.92%.
Work on `Cc1noc(C)c1CN1CC2(CCN(C(=O)c3cscn3)CC2)CC1=O` yielded a Percent Effect of 0.445%.
`O=C(NCc1ccccn1)NC1CCOc2ccccc21` (stereo not given) showed a Percent Effect of -0.78%.
`COc1ccc(CN2C[C@@H](OCc3ccccn3)[C@H]3COC[C@H]32)cc1` was tested, and the Percent Effect was -0.636%.
Molecule `Cc1cnn(CC2CCCN2Cc2nc3ccccc3nc2C)c1` (stereo not given) has a Percent Effect of 0.154%.
`Cn1cc(C2CCCN2CCCc2nc(-c3cccs3)no2)cn1` (stereo not given) gave a Percent Effect of -4.52%.
Work on `O=C(Nc1cccc(OCc2ccc(F)cc2)c1)C1COCCO1` (stereo not given) yielded a Percent Effect of 0.674%.
`O=C(C1CCCc2[nH]ncc21)N1CCCCCC1` (stereo not given) was tested, and the Percent Effect was -4.75%.
`CN(C)S(=O)(=O)N1CCC(Oc2ccc(C#N)cn2)CC1` was tested, and the Percent Effect was 0.734%.
`O=C(c1cccc2cccnc12)N1CCCN(c2cccnn2)CC1` was tested, and the Percent Effect was -4.23%.
Work on `CC(NC(=O)NCc1cccnc1N1CCCCC1)c1nccs1` (stereo not given) yielded a Percent Effect of 4.63%.
With `CCS(=O)(=O)c1ccccc1N1CCC(NC(=O)NC2CCCC2)CC1` the Percent Effect was 5.69%.
Work on `Cc1nc(CN2CCN(CC(=O)Nc3c(C)cccc3C)CC2)no1` yielded a Percent Effect of -0.791%.
`Fc1ccc2c(c1)C(NCc1nnc3n1CCCCC3)CCCO2` (stereo not given) was tested, and the Percent Effect was -2.29%.
`Cc1cc(N2CCN(Cc3ccc(-c4cc[nH]n4)o3)CC2)cc(C)n1` was tested, and the Percent Effect was -25.4%.
`COc1cc(C)nc(N2CCN(C(=O)CCc3cscn3)CC2)n1` gave a Percent Effect of -1.3%.
`O=C(NCC1CC1)[C@H]1CC[C@@H]2[C@@H](CCN2Cc2ccoc2)O1` was tested, and the Percent Effect was -3.1%.
`Cc1noc(C)c1C(=O)N(C)Cc1nc(-c2ccccn2)no1` showed a Percent Effect of -0.593%.
For `CNc1nc(CNC(=O)Nc2ccccc2-c2noc(C)n2)cs1`, the Percent Effect was -2.79%.
`Cc1nnc2n1CCN(C(=O)c1cc(Cl)c[nH]1)C2` was tested, and the Percent Effect was 7.83%.
In the case of `CCn1cc2c(n1)CN(CC1CC1)CC2COCC1CC1` (stereo not given), the Percent Effect is reported as 4.51%.
